Pf growth 96h = P. falciparum growth inhibition at 96 hour, primary screen for plastid delayed-death inhibitors | P. falciparum luciferase reporter growth, 96 h | Potency, µM (titrated, usually from 28.7 µM), without a hit: at the top dose activity change, negative = inhibition, hits mostly inhibitors | 320,000 tested, 6.9% active; also: potency is read from the fitted curve at half-maximal effect; % is scaled to controls: 0 for no effect and ±100 for the full control effect
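Parasite growth measured via integrated firefly luciferase reporter in P. falciparum. Infected erythrocytes at 2% hematocrit, 0.05% parasitemia final were treated 96 hours at 37 C under 5% CO2, and luminescence was read.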
Shiga inhibitor = inhibitors of Shiga toxin in Vero cells; inhibition, % at 38.7 µM; AID 2315; Vero cells, Shiga toxin protein synthesis inhibition reporter; 290,000 tested, 9.2% active; in the data active = inhibition mostly above about 28%, no sharp cut-off; inactive = mostly below about 43%; also: 0% is about no effect
Cycloheximide cs = affects cycloheximide protein synthesis inhibition readout, counter-screen; 300,000 tested, 12% active; AID 2314; cell reporter, cycloheximide protein synthesis inhibition counterscreen; max response, %; in the data active = max response mostly above about 13%, no sharp cut-off; inactive = mostly below about 14%; also: read at 38.3 µM for the half of the compounds with a filed dose; 0% is about no effect
LmPK inhibitor = LmPK (Leishmania mexicana) enzyme inhibition; 290,000 tested, 0.37% active; Q27686; purified LmPK, Kinase-Glo ATP luminescence, 1 h; AID 1721; Potency, µM (series often up to 57.5 µM), without a hit: top-dose activity change, negative = inhibition, hits mostly inhibitors; also: potency is read from the fitted curve at half-maximal effect; % is scaled to controls: 0 for no effect and ±100 for the full control effect
Target sequence (Q27686 whole entry, looked up): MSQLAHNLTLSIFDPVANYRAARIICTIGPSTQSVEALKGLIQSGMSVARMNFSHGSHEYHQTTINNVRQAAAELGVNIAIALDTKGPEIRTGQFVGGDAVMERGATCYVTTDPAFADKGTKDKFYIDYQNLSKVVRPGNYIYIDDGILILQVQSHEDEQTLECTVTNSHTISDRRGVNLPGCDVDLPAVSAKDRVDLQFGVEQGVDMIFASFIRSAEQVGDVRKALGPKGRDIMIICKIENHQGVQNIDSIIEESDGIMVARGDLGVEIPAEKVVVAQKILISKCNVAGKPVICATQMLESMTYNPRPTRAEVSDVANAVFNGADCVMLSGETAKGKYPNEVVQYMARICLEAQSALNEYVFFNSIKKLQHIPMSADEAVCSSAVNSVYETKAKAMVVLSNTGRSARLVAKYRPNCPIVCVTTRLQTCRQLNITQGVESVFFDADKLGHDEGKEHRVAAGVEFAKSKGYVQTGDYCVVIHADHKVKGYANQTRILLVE
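ATP generated from ADP (0.1 mM) and PEP (0.5 mM) by 0.1 nM LmPK over 1 h at room temperature (pH 7.2 imidazole buffer) was detected by coupled luciferase luminescence. Values were normalized to uninhibited and no-enzyme wells.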
Pf growth 48h = inhibits P. falciparum growth in the first generation, 48 h; Potency, µM (doses to about 28.7 µM), without a hit: top-dose activity change, negative = inhibition, actives largely listed as inhibitors; P. falciparum luciferase growth in erythrocytes, 48 h; AID 504832; 310,000 tested, 5.9% active; also: potency is read from the fitted curve at half-maximal effect; % is scaled to controls: 0 for no effect and ±100 for the full control effect
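In quantitative HTS format, infected erythrocytes bearing luciferase-reporter parasites were treated for a single generation at 37 C. Luminescence after adding detection reagent served as the growth measure.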
* = called active by the depositor. Rows were chosen to be rich in hits. Some 22% of all compounds tested hit in one or more screens of this group. Unless noted, calls follow the shape of the dose curve; as a rule, active = well fitted inhibition curve with a large enough effect; inconclusive = small, poorly fitted or top-dose-only effect, or another doubt; inactive = no such curve, though single readings can be large or run the other way.

`CN(C)Cc1c(O)ccc2cc(-c3nc4ccccc4n3C)c(=O)oc12` gave Pf growth 96h -26%, Shiga inhibitor 33, Cycloheximide cs 20*, LmPK inhibitor 3% and Pf growth 48h -5%.
`N=c1n(CCCOc2ccccc2Cl)c2ccccc2n1CC(N)=O` gave Pf growth 96h inconclusive, Shiga inhibitor 15, Cycloheximide cs -3, LmPK inhibitor 4% and Pf growth 48h inconclusive.
CCOc1ccc(C(=O)Nc2ccccc2N2CCN(C(=O)c3ccccc3)CC2)cc1[N+](=O)[O-] was read as Pf growth 96h 1.7µM*, Shiga inhibitor -12, Cycloheximide cs -2, LmPK inhibitor 2% and Pf growth 48h 1.3µM*.
Screening COc1ccc(C(=O)N2N=C(c3cccs3)CC2c2ccccc2O)cc1 (centres undefined) returned Pf growth 96h inconclusive, Shiga inhibitor 14, Cycloheximide cs 9, LmPK inhibitor -2% and Pf growth 48h inconclusive.
Cc1c(NC(=O)COC(=O)CSc2ccc([N+](=O)[O-])cc2)c(=O)n(-c2ccccc2)n1C was read as Pf growth 96h inconclusive and Pf growth 48h -28%.
`COc1ccc(NC(=S)Nc2cccc(C)n2)cc1` gave Pf growth 96h inconclusive, Shiga inhibitor 62, Cycloheximide cs 19*, LmPK inhibitor 2% and Pf growth 48h 4.7µM*.
CC(NC(=O)c1ccco1)c1ccc(-n2ccnc2)cc1 (centres undefined) was read as Pf growth 96h 17% and Pf growth 48h 18%.
C[C@@H]1CC=C[C@H]2[C@H]1C(=O)N(Cc1ccccc1)[C@H]2c1ccc2ccccc2c1Br was read as Pf growth 96h inconclusive, Shiga inhibitor 7, Cycloheximide cs -4, LmPK inhibitor 0% and Pf growth 48h 10µM*.
`CC(C)CCNC(=O)c1ccc(Cl)c(NC(=O)Cc2ccccc2)c1` gave Pf growth 96h inconclusive, Shiga inhibitor 45*, Cycloheximide cs 16, LmPK inhibitor 7% and Pf growth 48h inconclusive.
`CC(C)(C)c1ccc(C(=O)NCc2ccc(Cl)cc2)cc1` gave Pf growth 96h 7%, Shiga inhibitor 45, Cycloheximide cs 8, LmPK inhibitor 1% and Pf growth 48h inconclusive.
For COC(=O)[C@@H](Cc1c[nH]c2ccccc12)NC(=O)CNC(=O)c1ccccc1OC the results were Pf growth 96h 7%, Shiga inhibitor -2, Cycloheximide cs -10, LmPK inhibitor 5% and Pf growth 48h 16%.
Cc1ccc(OCCOc2ccc(Cl)cc2Cl)c([N+](=O)[O-])n1 was read as Pf growth 96h 72%, Shiga inhibitor 106*, Cycloheximide cs 52*, LmPK inhibitor 4% and Pf growth 48h 62%.
`O=C(CSc1nnc(-c2ccccc2Cl)o1)Nc1ccccn1` gave Pf growth 96h 24%, Shiga inhibitor 73*, Cycloheximide cs 48*, LmPK inhibitor 3% and Pf growth 48h 37%.
`CCCCOc1ccc(C(=O)NC)cc1` gave Shiga inhibitor 20, Cycloheximide cs 21, LmPK inhibitor -2% and Pf growth 48h -12%.
For COc1ccc(NC(=O)Nc2cccc(C)n2)cc1 the results were Pf growth 96h 5%, Shiga inhibitor 117*, Cycloheximide cs 49*, LmPK inhibitor -2% and Pf growth 48h 140%.
Cc1cc(=O)[nH]c(SCc2csc(-c3ccccc3)n2)n1 was read as Pf growth 96h 45%, Shiga inhibitor 24, Cycloheximide cs 20*, LmPK inhibitor 1% and Pf growth 48h 10%.
For Cc1cnc(C(=O)NCCc2ccc(Cl)cc2)cn1 the results were Pf growth 96h 59%, Shiga inhibitor 73*, Cycloheximide cs 55*, LmPK inhibitor -7% and Pf growth 48h 51%.
For COc1cc(CNCc2ccccn2)ccc1OCc1cccc(Cl)c1 the results were Pf growth 96h inconclusive, Shiga inhibitor 73, Cycloheximide cs 25*, LmPK inhibitor -1% and Pf growth 48h inconclusive.
O=C(NCc1ccco1)c1ccc(Cn2c(=O)c3ccccc3n(Cc3ccc(Cl)cc3)c2=O)cc1 was read as Pf growth 96h -30%, Shiga inhibitor -11, Cycloheximide cs 4, LmPK inhibitor 10% and Pf growth 48h 12µM*.
For Oc1cccc(Nc2c3ccccc3nc3ccccc23)c1 the results were Pf growth 96h -11%, Shiga inhibitor 19, Cycloheximide cs 6, LmPK inhibitor 3% and Pf growth 48h inconclusive.
Screening Nc1nnc(SCc2cn3cc(Cl)ccc3n2)s1 returned Pf growth 96h 111%, Shiga inhibitor 84*, Cycloheximide cs 28*, LmPK inhibitor -5% and Pf growth 48h 125%.
`Cc1csc(NC(=O)CSc2nc(=O)[nH]c3c2CCCC3)n1` gave Pf growth 96h -25%, Shiga inhibitor -2, Cycloheximide cs 3, LmPK inhibitor 1% and Pf growth 48h 2%.
For C/C(=N\N=c1/sc2ccccc2n1C)c1ccc(N2CCOCC2)cc1 the results were Pf growth 96h 43%, Shiga inhibitor 81, Cycloheximide cs 22*, LmPK inhibitor -9% and Pf growth 48h 31%.
`Cc1c(C(=O)NCc2ccco2)oc2ccc(Br)cc12` gave Pf growth 96h 43% and Pf growth 48h 3%.
`O=C(NCc1ccco1)Nc1ccc(Br)cc1Cl` gave Pf growth 96h 94%, Shiga inhibitor 87*, Cycloheximide cs 48*, LmPK inhibitor 3% and Pf growth 48h 103%.
Screening O=C(COC(=O)Cc1cccc(C(F)(F)F)c1)Nc1ccccc1 returned Pf growth 96h 6%, Shiga inhibitor -11, Cycloheximide cs 0, LmPK inhibitor 1% and Pf growth 48h 4%.
CC(NC(=O)OCc1ccccc1)C(=O)NCC(=O)NC(Cc1ccc(OC(C)(C)C)cc1)C(=O)OC(C)(C)C (centres undefined) was read as Pf growth 96h -68%, Shiga inhibitor -9, Cycloheximide cs -5, LmPK inhibitor 7% and Pf growth 48h inconclusive.
For O=S1(=O)CCOCCCN1Cc1ccccc1Br the results were Pf growth 96h -14%, Shiga inhibitor -12, Cycloheximide cs -4, LmPK inhibitor -6% and Pf growth 48h 9%.
COc1ccc(-c2nn(-c3ccccc3)cc2C(=O)NCCCn2ccnc2)cc1 was read as Pf growth 96h inconclusive, Shiga inhibitor -7, Cycloheximide cs 0 and LmPK inhibitor 9%.
For Cc1ccc(CCNC(=O)c2cc(S(=O)(=O)N3CCOCC3)cn2C)cc1 the results were Pf growth 96h -9%, Shiga inhibitor -3, Cycloheximide cs -1, LmPK inhibitor -4% and Pf growth 48h 5%.
CSCCC(NC(=O)COc1ccccc1)C(=O)NCCOc1ccccc1 (centres undefined) was read as Pf growth 96h -22% and Pf growth 48h 0%.

Screens deposited in PubChem by National Center for Advancing Translational Sciences (NCATS).
